Laboratory results from PubChem BioAssay AID1159580 (chemical genetic matrix, 2015).
In all, about 5,500 compounds went through this assay and about 2,000 (36%) were called active. Inconclusive results (about 18%) are left out. No stated cut-off is given here; in the data, active means normalized growth mostly below about 0.91 (no sharp cut-off); inconclusive means no clear call, values can overlap the other calls; inactive means mostly above about 0.92. The list shows a part of the results.

Test: chemical genetic growth profiling, strain panel (AID 1159580);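 further: tested at 20 µM; growth read once vehicle control cultures reached saturation at 30 °C; 1 = growth at the plate median or of vehicle wells; lower values mean less growth of the strain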
Settings: growth OD

Measured: normalized growth

CC1(C)S[C@@H]2[C@H](NC(=O)COc3ccccc3)C(=O)N2[C@H]1C(=O)O
inactive: S. cerevisiae deletion strains, locus YJR075W, strain HOC1, active compounds read low 1 | S. cerevisiae deletion strains, locus YKL009W, strain mrt4, active compounds read low 1.03 | S. cerevisiae deletion strains, locus YKL068W, active compounds read low 1.02 | S. cerevisiae deletion strains, locus YKL085W, strain MDH1 (second series), active compounds read low 1.01 | S. cerevisiae deletion strains, locus YKL085W, strain MDH1, active compounds read low 1.01 | S. cerevisiae deletion strains, locus YKL160W, strain elf1, active compounds read low 0.977 | S. cerevisiae deletion strains, locus YKL190W, strain CNB1, active compounds read low 0.992 | S. cerevisiae deletion strains, locus YKR001C, strain vps1, active compounds read low 1.03 | S. cerevisiae deletion strains, locus YKR026C, strain gcn3, active compounds read low 0.983 | S. cerevisiae deletion strains, locus YKR091W, strain srl3, active compounds read low 0.991 | S. cerevisiae deletion strains, locus YLL001W, strain dnm1, active compounds read low 0.935 | S. cerevisiae deletion strains, locus YLL026W, active compounds read low 0.983 | S. cerevisiae deletion strains, locus YLL041C, strain sdh2, active compounds read low 0.999 | S. cerevisiae deletion strains, locus YLR027C, strain aat2, active compounds read low 0.973 | S. cerevisiae deletion strains, locus YLR039C, strain RIC1, active compounds read low 1.04 | S. cerevisiae deletion strains, locus YLR058C, strain SHM2, active compounds read low 1 | S. cerevisiae deletion strains, locus YLR102C, strain apc9, active compounds read low 1.02 | S. cerevisiae deletion strains, locus YLR113W, strain HOG1, active compounds read low 0.994 | S. cerevisiae deletion strains, locus YLR221C, strain rsa3, active compounds read low 1.01 | S. cerevisiae deletion strains, locus YLR258W, strain gsy2, active compounds read low 0.999 | S. cerevisiae deletion strains, locus YLR262C, strain YPT6 (second series), active compounds read low 0.968 | S. cerevisiae deletion strains, locus YLR262C, strain YPT6, active compounds read low 1.04 | S. cerevisiae deletion strains, locus YLR268W, strain sec22, active compounds read low 1.03 | S. cerevisiae deletion strains, locus YLR320W, strain mms22, active compounds read low 0.99 | S. cerevisiae deletion strains, locus YLR330W, strain CHS5, active compounds read low 1 | S. cerevisiae deletion strains, locus YLR342W, strain FKS1 (second series), active compounds read low 0.976 | S. cerevisiae deletion strains, locus YLR342W, strain FKS1, active compounds read low 0.975 | S. cerevisiae deletion strains, locus YLR357W, strain rsc2, active compounds read low 0.992 | S. cerevisiae deletion strains, locus YLR370C, strain arc18, active compounds read low 1 | S. cerevisiae deletion strains, locus YLR371W, strain rom2, active compounds read low 1.02 | S. cerevisiae deletion strains, locus YLR384C, strain iki3, active compounds read low 0.98 | S. cerevisiae deletion strains, locus YLR418C, strain cdc73, active compounds read low 1.06 | S. cerevisiae deletion strains, locus YML016C, strain PPZ1, active compounds read low 1.01 | S. cerevisiae deletion strains, locus YML032C, strain rad52, active compounds read low 1.04 | S. cerevisiae deletion strains, locus YML120C, strain ndi1, active compounds read low 0.995 | S. cerevisiae deletion strains, locus YML124C, strain tub3, active compounds read low 1.03 | S. cerevisiae deletion strains, locus YMR058W, strain fet3, active compounds read low 0.988 | S. cerevisiae deletion strains, locus YMR078C, strain ctf18, active compounds read low 1.02 | S. cerevisiae deletion strains, locus YMR125W, strain sto1, active compounds read low 1.01 | S. cerevisiae deletion strains, locus YMR129W, active compounds read low 0.998 | S. cerevisiae deletion strains, locus YMR205C, strain PFK2, active compounds read low 0.994 | S. cerevisiae deletion strains, locus YMR223W, strain ubp8, active compounds read low 1.02 | S. cerevisiae deletion strains, locus YMR231W, strain pep5, active compounds read low 1.01 | S. cerevisiae deletion strains, locus YMR263W, strain SAP30, active compounds read low 1 | S. cerevisiae deletion strains, locus YMR307W, strain GAS1, active compounds read low 0.989 | S. cerevisiae deletion strains, locus YNL067W, strain RPL9B, active compounds read low 1.01 | S. cerevisiae deletion strains, locus YNL071W, strain lat1, active compounds read low 1 | S. cerevisiae deletion strains, locus YNL128W, strain TEP1, active compounds read low 1.01 | S. cerevisiae deletion strains, locus YNL153C, strain GIM3, active compounds read low 1 | S. cerevisiae deletion strains, locus YNL183C, strain NPR1, active compounds read low 0.937 | S. cerevisiae deletion strains, locus YNL209W, strain ssb2, active compounds read low 1 | S. cerevisiae deletion strains, locus YNL233W, strain BNI4, active compounds read low 1.01 | S. cerevisiae deletion strains, locus YNL248C, strain rpa49, active compounds read low 1.03 | S. cerevisiae deletion strains, locus YNL250W, strain rad50, active compounds read low 1.03 | S. cerevisiae deletion strains, locus YNL271C, strain bni1, active compounds read low 1.02 | S. cerevisiae deletion strains, locus YNL298W, strain CLA4, active compounds read low 1.04 | S. cerevisiae deletion strains, locus YNL307C, strain MCK1, active compounds read low 1.03 | S. cerevisiae deletion strains, locus YNL322C, strain KRE1 (second series), active compounds read low 0.997 | S. cerevisiae deletion strains, locus YNL322C, strain KRE1, active compounds read low 1 | S. cerevisiae deletion strains, locus YNR049C, strain mso1, active compounds read low 0.994 | S. cerevisiae deletion strains, locus YNR052C, strain pop2, active compounds read low 1.01 | S. cerevisiae deletion strains, locus YOL006C, strain TOP1, active compounds read low 1.05 | S. cerevisiae deletion strains, locus YOL012C, strain htz1 1.38 | S. cerevisiae deletion strains, locus YOL147C, strain pex11, active compounds read low 1.02 | S. cerevisiae deletion strains, locus YOR001W, strain rrp6, active compounds read low 0.983 | S. cerevisiae deletion strains, locus YOR061W, strain CKA2, active compounds read low 1.02 | S. cerevisiae deletion strains, locus YOR069W, strain VPS5, active compounds read low 1 | S. cerevisiae deletion strains, locus YOR070C, strain gyp1, active compounds read low 1 | S. cerevisiae deletion strains, locus YOR080W, strain dia2, active compounds read low 0.986 | S. cerevisiae deletion strains, locus YOR083W, strain WHI5, active compounds read low 0.954 | S. cerevisiae deletion strains, locus YOR106W, strain vam3, active compounds read low 0.963 | S. cerevisiae deletion strains, locus YOR136W, strain idh2, active compounds read low 1.03 | S. cerevisiae deletion strains, locus YOR144C, strain elg1, active compounds read low 1.02 | S. cerevisiae deletion strains, locus YOR184W, strain ser1, active compounds read low 1.04 | S. cerevisiae deletion strains, locus YOR231W, strain MKK1, active compounds read low 1.02 | S. cerevisiae deletion strains, locus YOR265W, strain rbl2, active compounds read low 1 | S. cerevisiae deletion strains, locus YOR270C, strain vph1, active compounds read low 1.01 | S. cerevisiae deletion strains, locus YOR290C, strain snf2, active compounds read low 1.01 | S. cerevisiae deletion strains, locus YOR316C, strain cot1, active compounds read low 1.02 | S. cerevisiae deletion strains, locus YPL051W, strain arl3, active compounds read low 0.982 | S. cerevisiae deletion strains, locus YPL055C, strain LGE1, active compounds read low 1.01 | S. cerevisiae deletion strains, locus YPL078C, strain atp4, active compounds read low 0.955 | S. cerevisiae deletion strains, locus YPL106C, strain sse1, active compounds read low 0.998 | S. cerevisiae deletion strains, locus YPL240C, strain hsp82, active compounds read low 1 | S. cerevisiae deletion strains, locus YPL241C, strain CIN2, active compounds read low 1 | S. cerevisiae deletion strains, locus YPL256C, strain CLN2, active compounds read low 0.968 | S. cerevisiae deletion strains, locus YPR119W, strain clb2, active compounds read low 1.02 | S. cerevisiae deletion strains, locus YPR141C, strain kar3, active compounds read low 1.03 | S. cerevisiae deletion strains, locus YPR163C, strain tif3, active compounds read low 1.04 | S. cerevisiae deletion strains, locus YPR167C, strain met16, active compounds read low 1.02 | S. cerevisiae deletion strains, strain wtn01, active compounds read low 1.02 | S. cerevisiae strains, strain wild type, active compounds read low 1.01
